We go through 56 compounds from publication PMC4336329 (PLoS ONE, 2015).

Structures are written as SMILES. The whole screen tested about 310,000 compounds, of which about 14,000 (4.5%) showed an effect of 50% or more. Effects have a minus sign here. The entries come from a sample that favours strong results as a whole.
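Also: peak tail current of the secondary pulse compared with the same well before compound.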

Sequence of human ether-à-go-go-related gene (hERG) potassium channel (Q12809 whole entry, looked up): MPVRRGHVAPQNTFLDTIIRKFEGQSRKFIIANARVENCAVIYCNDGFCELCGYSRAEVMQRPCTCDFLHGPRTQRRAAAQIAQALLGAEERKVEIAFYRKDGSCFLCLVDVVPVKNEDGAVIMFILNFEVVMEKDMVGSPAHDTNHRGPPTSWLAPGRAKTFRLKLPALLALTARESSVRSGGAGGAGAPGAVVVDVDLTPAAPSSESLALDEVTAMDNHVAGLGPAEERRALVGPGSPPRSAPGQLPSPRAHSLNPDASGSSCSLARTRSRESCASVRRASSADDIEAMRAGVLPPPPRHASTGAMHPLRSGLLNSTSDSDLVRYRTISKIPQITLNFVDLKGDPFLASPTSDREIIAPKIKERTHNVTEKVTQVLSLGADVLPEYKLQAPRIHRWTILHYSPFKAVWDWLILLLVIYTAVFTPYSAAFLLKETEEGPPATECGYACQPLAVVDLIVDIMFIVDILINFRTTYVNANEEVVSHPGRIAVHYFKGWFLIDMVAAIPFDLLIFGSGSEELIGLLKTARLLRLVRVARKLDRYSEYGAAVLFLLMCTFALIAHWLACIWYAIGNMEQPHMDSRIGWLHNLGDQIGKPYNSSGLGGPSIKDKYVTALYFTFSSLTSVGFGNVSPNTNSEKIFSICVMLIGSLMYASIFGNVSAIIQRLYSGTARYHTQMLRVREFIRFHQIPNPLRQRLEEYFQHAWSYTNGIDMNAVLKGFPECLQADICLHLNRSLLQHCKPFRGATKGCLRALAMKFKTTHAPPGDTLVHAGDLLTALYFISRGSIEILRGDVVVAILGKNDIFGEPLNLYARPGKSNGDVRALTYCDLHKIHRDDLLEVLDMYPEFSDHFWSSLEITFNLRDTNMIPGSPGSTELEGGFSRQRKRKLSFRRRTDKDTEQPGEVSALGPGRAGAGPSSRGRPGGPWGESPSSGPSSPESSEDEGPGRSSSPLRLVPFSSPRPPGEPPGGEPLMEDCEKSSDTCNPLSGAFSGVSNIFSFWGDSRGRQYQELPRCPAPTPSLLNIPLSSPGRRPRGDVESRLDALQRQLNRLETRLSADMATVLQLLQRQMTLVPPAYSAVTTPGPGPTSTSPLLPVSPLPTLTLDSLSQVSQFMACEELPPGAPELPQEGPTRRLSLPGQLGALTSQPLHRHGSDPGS

The test concerns the target human ether-à-go-go-related gene (hERG) potassium channel (human, UniProt Q12809). Put plainly: primary screen, population patch clamp on CHO cells stably expressing hERG; higher = less effect of the substance.
Turning to `Cc1ccn2c(CN(C)CCn3nc(C)cc3C)c(C(=O)N3CCCCCC3)nc2c1`, the “hERG current change (%, negative = inhibition) at 10uM” value is given as 4.86%.
For `O=C(Nc1ccccc1)c1ccc(S(=O)(=O)NCc2ccco2)cc1`, the “hERG current change (%, negative = inhibition) at 10uM” value is reported as -11.6%.
In the case of `CN(CCC#N)C(=O)CSc1nc2scc(-c3ccccc3)c2c(=O)[nH]1`, the “hERG current change (%, negative = inhibition) at 10uM” value was -12.6%.
Then `CCN1/C(=C/c2ccc3cccc(C)c3[n+]2CC)Sc2ccccc21.[I-]`, with -75%; and `CCOC(=O)Nc1c(O)ccc2oc(C)c(-c3ccccc3)c12`, with -1.49%; and `CN(C)CCCN(C(=O)COc1ccccc1)c1nc2cc3c(cc2s1)OCCO3`, with -45%.
Take `Cc1ccc(S(=O)(=O)N(C)CCCC(=O)NCc2ccc3c(c2)OCO3)cc1`: the “hERG current change (%, negative = inhibition) at 10uM” value is reported as -23.5%.
The result for `O=C(CNC(=O)OCc1ccccc1)Nc1ccc(Br)cc1C(=O)c1ccccc1` reads -15.1%.
As to `CC(=O)c1ccc(N2CCN(C(=O)COc3ccc4c(c3)CCC4)CC2)cc1`, the “hERG current change (%, negative = inhibition) at 10uM” value is -34%.
Take `COC(=O)c1ccc(N2CCN(C)CC2)c(NC(=O)COc2ccc(OC)cc2)c1`: the “hERG current change (%, negative = inhibition) at 10uM” value is -53.5%.
Consider `CNc1ccccc1C(=O)OCC(=O)N(CCOC)c1c(N)n(CC(C)C)c(=O)[nH]c1=O`, for which the “hERG current change (%, negative = inhibition) at 10uM” value is on record as 9.81%.
Turning to `Cc1ccc(NC(=O)c2ccccc2N2C(=O)C3C4C=CC(C5CC45)C3C2=O)cc1C` (centres unmarked), the “hERG current change (%, negative = inhibition) at 10uM” value is listed as 2.91%.
With `COc1cccc(NS(=O)(=O)c2cc3c(cc2C)NC(=O)CO3)c1`, the “hERG current change (%, negative = inhibition) at 10uM” value is -38.7%.
As for `CCOC(=O)c1cc2occc2n1CC(=O)N1CCOCC1`, the “hERG current change (%, negative = inhibition) at 10uM” value is 6.95%.
For the compound `O=C(CN(C(=O)c1csnn1)c1ccc(F)c(Cl)c1)NCc1ccc(F)cc1`, the “hERG current change (%, negative = inhibition) at 10uM” value is given as 7.3%.
The result for `COc1ccc(CC(=O)N2CCc3cc(OC)c(OC)cc3C2C)c(OC)c1` (centres unmarked) reads -6.22%.
On to `CCOc1ccc(NC(=O)CCC(=O)Nc2cc(OC)c(NC(=O)c3ccco3)cc2OC)cc1`, for which the “hERG current change (%, negative = inhibition) at 10uM” value was 10.4%.
As to `Cc1ccccc1C(=O)Nc1ccnn1C1CCN(Cc2cccnc2)CC1`, the “hERG current change (%, negative = inhibition) at 10uM” value is given as -77.4%.
Regarding `CC(C)(C)NC(=O)NC(=O)CN1CCN(c2ncc(C(F)(F)F)cc2Cl)CC1`, the “hERG current change (%, negative = inhibition) at 10uM” value is recorded as -13.3%.
As for `CCOc1ccccc1NC(=O)COc1ccc(S(=O)(=O)N2CCCC2)cc1`, the “hERG current change (%, negative = inhibition) at 10uM” value is reported as -4.32%.
As for `CC(=O)Nc1nc(NC(=O)/C=C/c2ccccc2)n(-c2ccccc2)n1`, the “hERG current change (%, negative = inhibition) at 10uM” value is given as -1.34%.
Regarding `COc1ccc(CN2CCN(S(=O)(=O)c3ccc(F)cc3)CC2)c(OC)c1OC.O=C(O)C(=O)O`, the “hERG current change (%, negative = inhibition) at 10uM” value worked out at -23.4%.
For the compound `CCCn1c(N2CCN(S(=O)(=O)Cc3ccccc3)CC2)nc2ccccc21`, the “hERG current change (%, negative = inhibition) at 10uM” value is on record as 4.46%.
The result for `O=C(NCCCN1CCN(c2ccc(F)cc2)CC1)C1CCCN(c2ncnc3c2nc2n3CCCCC2)C1` (centres unmarked) reads -66.3%; that for `O=C(O)C(=O)O.OC(COC(c1ccc(F)cc1)c1ccc(F)cc1)CN1CCCC(C(F)(F)F)C1` (centres unmarked), 10.8%.
Consider `O=C(OC(C(=O)NCC1CCCO1)c1ccccn1)c1cccs1` (centres unmarked), for which the “hERG current change (%, negative = inhibition) at 10uM” value is recorded as 1.83%.
For the compound `CC(=O)c1ccc(N2CCN(C(=O)c3cccs3)CC2)c(F)c1`, the “hERG current change (%, negative = inhibition) at 10uM” value is given as -28.3%.
On to `O=C(c1cc(-c2ccncc2)nc2ccccc12)N1CCC2(CC1)OCCO2`, for which the “hERG current change (%, negative = inhibition) at 10uM” value stood at -25.9%.
For `CC1=CCC(C(=O)O)C(C(=O)Nc2ccc(-c3nc4ccc(C)cc4s3)cc2)C1` (centres unmarked), the “hERG current change (%, negative = inhibition) at 10uM” value is 7.8%.
Turning to `COc1ccc(/C=C/C(=O)N(c2ccccn2)C2CCCCC2)cc1OC`, the “hERG current change (%, negative = inhibition) at 10uM” value worked out at -6.44%.
On to `CCOc1ccc(Nc2nc(N)nc(CN3CCN(c4ccccc4F)CC3)n2)cc1`, for which the “hERG current change (%, negative = inhibition) at 10uM” value is recorded as -80.8%.
For `O=C(Nc1cccn(Cc2ccc(F)cc2)c1=O)NC1CCCCC1`, the “hERG current change (%, negative = inhibition) at 10uM” value was -36.2%.
As to `CC(C)=C(NC(=O)c1ccccc1Br)C(=O)NCCc1nc2ccccc2[nH]1`, the “hERG current change (%, negative = inhibition) at 10uM” value is 3.68%.
`Cc1ccc(/C=N/NC(=O)c2cc(-c3cccnc3)nc3ccccc23)cc1`: the “hERG current change (%, negative = inhibition) at 10uM” value is -5.06%.
With `O=S(=O)(c1ccccc1)N1CCN=C1SCc1ccc(Cl)c(Cl)c1`, the “hERG current change (%, negative = inhibition) at 10uM” value worked out at -2.01%.
As to `Cc1ccc(NC(=O)C2CSC3(C)CCC(=O)N23)cc1S(=O)(=O)N1CCOCC1` (centres unmarked), the “hERG current change (%, negative = inhibition) at 10uM” value is reported as 2.81%.
As for `O=C(Nc1ccc(-c2nnn(CC(=O)N3CCN(C(=O)c4ccco4)CC3)n2)cc1)c1ccc(F)cc1`, the “hERG current change (%, negative = inhibition) at 10uM” value is 3.09%.
With `CN(Cc1ccccc1)C(=O)CSc1nnc(-c2ccco2)n1-c1ccccc1`, the “hERG current change (%, negative = inhibition) at 10uM” value is on record as -80.2%.
With `Cc1csc2c(N3CCN(C(=O)Nc4ccc(OC(F)(F)F)cc4)CC3)ncnc12`, the “hERG current change (%, negative = inhibition) at 10uM” value was -32.9%.
The result for `CCOC(=O)N1CCN(C(=O)CN(c2cccc(C(F)(F)F)c2)S(C)(=O)=O)CC1` reads -51.1%; that for `O=C(O)c1cccc(-n2cccc2/C=N/O)c1`, 11.4%; that for `C/C(=N/NC(=O)CNS(=O)(=O)c1ccc(C)cc1)c1cccc([N+](=O)[O-])c1`, 14.5%.
Turning to `CCc1ccc(CN2CCC(n3nccc3NC(=O)c3ccccc3C)CC2)cc1`, the “hERG current change (%, negative = inhibition) at 10uM” value is -76.2%.
Regarding `Cc1cc(C)n(-c2ccc(NC(=O)C3CCN(Cc4ccccn4)CC3)cc2)n1`, the “hERG current change (%, negative = inhibition) at 10uM” value is recorded as -14.5%.
As for `C=CCN1C(=O)C(O)(CC(=O)c2ccc(OC)cc2OC)c2cc(Br)ccc21` (centres unmarked), the “hERG current change (%, negative = inhibition) at 10uM” value is listed as -3.68%.
As to `CCN(CC)c1ccc(NC(=O)CCc2nnc3ccc(N4CCCCC4)nn23)c(C)c1`, the “hERG current change (%, negative = inhibition) at 10uM” value is reported as -12.8%.
In the case of `CCOC(=O)N1CCN(c2nc(C)c3c(n2)CCCC3=O)CC1`, the “hERG current change (%, negative = inhibition) at 10uM” value came to 7.97%.
`CSc1ncc(CN2CCN(C(C)C)C(CCO)C2)cn1` (centres unmarked): the “hERG current change (%, negative = inhibition) at 10uM” value is given as -2.82%.
As for `Cl.O=C(Nc1cc(F)cc(F)c1)c1ccc(NCCCN2CCCCCC2)c([N+](=O)[O-])c1`, the “hERG current change (%, negative = inhibition) at 10uM” value is listed as -72.1%.
Turning to `Cc1cc(C)cc(NC(=O)CN2CCN(C(=O)C3CCCO3)CC2)c1` (centres unmarked), the “hERG current change (%, negative = inhibition) at 10uM” value was 7.51%.
As to `O=C1CN(C(=O)c2c(F)cccc2F)C(c2ccc(F)cc2)c2cc(Br)ccc2N1` (centres unmarked), the “hERG current change (%, negative = inhibition) at 10uM” value is -35.8%.
As for `CN1CCc2c(sc3c2c(NCc2ccco2)nc2nnnn23)C1`, the “hERG current change (%, negative = inhibition) at 10uM” value is listed as -71.8%.
With `O=C(O)c1ccc2c(c1)OCCO2`, the “hERG current change (%, negative = inhibition) at 10uM” value was 3.19%.
As to `COCc1ccc(CN2CCc3c([nH]c4ccccc34)C2CC(C)C)o1` (centres unmarked), the “hERG current change (%, negative = inhibition) at 10uM” value is recorded as -58.7%.
With `CC(=O)N1CCN(C(=O)c2cc(-c3ccc(Cl)s3)nc3ccccc23)CC1`, the “hERG current change (%, negative = inhibition) at 10uM” value is -51.8%.
As to `CCN1C(=O)NC(=O)/C(=C/c2cc(C)n(-c3sc(C)c(C)c3C#N)c2C)C1=O`, the “hERG current change (%, negative = inhibition) at 10uM” value is -4.66%.
